Active and inactive are the calls of the source.
Experiments:
Albumin (Bos taurus) = Albumin (Bos taurus) (UniProt P02769); experiment: compounds binding labelled BSA control protein – biochemical, small-molecule microarray, Alexa647 label, 635/667 nm fluorescence, artefact control for SMM control protein annotation, profiling panel (AID 1118); details: BSA-A647 binding, fluorescence 635 nm, higher = more signal;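 note: score merges 667 nm emission intensity and signal-to-noise per printed compound spot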
Sequence of Albumin (Bos taurus) (P02769 whole entry, looked up): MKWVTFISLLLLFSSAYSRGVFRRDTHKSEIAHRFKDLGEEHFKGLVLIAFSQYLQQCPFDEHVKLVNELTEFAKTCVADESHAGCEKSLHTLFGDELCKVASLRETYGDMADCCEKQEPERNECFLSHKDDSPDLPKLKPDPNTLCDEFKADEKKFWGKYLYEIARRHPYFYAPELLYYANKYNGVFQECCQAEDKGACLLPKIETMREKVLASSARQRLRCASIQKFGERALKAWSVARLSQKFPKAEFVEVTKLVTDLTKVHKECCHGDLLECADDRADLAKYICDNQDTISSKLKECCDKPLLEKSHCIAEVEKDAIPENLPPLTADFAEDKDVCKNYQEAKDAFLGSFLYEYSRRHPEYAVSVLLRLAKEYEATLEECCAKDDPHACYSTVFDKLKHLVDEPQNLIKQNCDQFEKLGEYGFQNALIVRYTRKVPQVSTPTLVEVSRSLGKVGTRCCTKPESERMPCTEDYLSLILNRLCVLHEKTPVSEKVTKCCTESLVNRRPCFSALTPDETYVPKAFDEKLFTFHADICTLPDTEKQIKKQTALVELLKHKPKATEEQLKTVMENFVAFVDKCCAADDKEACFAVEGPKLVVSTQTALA

[1] = probe aXIP binding to arrayed compounds – biochemical, NeuroSMM set, 635/667 nm fluorescence, primary screen (AID 1119); details: small-molecule microarray, higher = more signal, called active from +8 up or from −8 down;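 note: probe is the protein aXip251-270 applied at 1 µg/mL to compound-printed slides; binding of probe to printed compounds measured as 667 nm fluorescence plus signal to noise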
[2] = probe aNOTCH3 binding on compound microarray – biochemical, small-molecule microarray, 635/667 nm fluorescence, primary screen (AID 1120); details: higher = more signal;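 note: probe is a biotin-tagged antibody raised against NOTCH3 rather than NOTCH3 protein; score merges spot fluorescence near 667 nm with spot signal to noise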
[3] = probe aNOTCH2 binding on compound microarray – biochemical, small-molecule microarray, 635/667 nm fluorescence, primary screen (AID 1121); details: higher = more signal;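 note: score merges feature fluorescence read at 667 nm with its signal to noise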
[4] = target: Carbonic anhydrase 2 (Homo sapiens) (UniProt P00918); experiment: compounds binding carbonic anhydrase 2 – biochemical, small-molecule microarray, Alexa647-labelled CAII, profiling panel (AID 1122); details: CAII-A647 binding fluorescence, higher = more signal
[5] = COS7 lysate on small-molecule microarray, probe aHis, 635 nm (AID 1123); details: COS7 cell lysate, fluorescence, higher = more signal;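 note: z-score combines 667nm fluorescence intensity with signal-to-noise per printed compound spot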
[6] = probe aLAP1 signal on lysate-treated microarray – cell lysate, small-molecule microarray, COS7 lysate, primary screen (AID 1124); details: probe aLAP1, fluorescence, higher = more signal;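 note: lysate comes from COS7 cells expressing LAP1 and is applied at 0.3 µg/mL; score merges spot fluorescence near 667 nm with signal-to-noise over triplicate slides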
Sam68 (KHDRBS1) = experiment: compounds binding KHDRBS1 protein – biochemical, small-molecule microarray, 635 nm fluorescence, primary screen (AID 1125); details: higher = more signal;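 note: score merges 667 nm channel intensity with signal to noise over triplicate slides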
[7] = system: Chordin-like protein 2 (CHRDL2); experiment: compounds binding chordin-like 2 – biochemical, small-molecule microarray, 635 nm fluorescence, primary screen (AID 1126); details: fluorescence 635 nm, higher = more signal;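 note: printed compound slides probed with Chrdl2 protein at 4 µg/mL for 1 h at 4 C; score merges 667 nm emission intensity with signal to noise over three replicate slides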
[8] = target: Concanavalin-A (Canavalia ensiformis) (UniProt P02866); experiment: compounds binding concanavalin A lectin – biochemical, small-molecule microarray, Alexa647 label, 635 nm, artefact control for SMM control protein annotation, primary screen (AID 1127); details: ConA-A647 binding fluorescence, higher = more signal;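 note: z combines 667 nm emission intensity with signal-to-noise across three replicate slides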
Sequence of Concanavalin-A (Canavalia ensiformis) (P02866 whole entry, looked up): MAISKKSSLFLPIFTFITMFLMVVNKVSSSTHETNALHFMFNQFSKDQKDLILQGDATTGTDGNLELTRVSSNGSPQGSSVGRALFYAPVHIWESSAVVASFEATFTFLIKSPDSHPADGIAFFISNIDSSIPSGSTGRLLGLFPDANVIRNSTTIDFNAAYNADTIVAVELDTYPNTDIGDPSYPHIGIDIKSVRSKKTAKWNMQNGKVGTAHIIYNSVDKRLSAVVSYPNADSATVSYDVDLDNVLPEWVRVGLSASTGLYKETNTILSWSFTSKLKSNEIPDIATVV

[9] = compounds binding Alexa647 anti-His antibody – biochemical, small-molecule microarray, 635 nm fluorescence, artefact control for SMM control protein annotation, primary screen (AID 1128); details: higher = more signal;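 note: score merges feature fluorescence with signal-to-noise for each printed compound spot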
[10] = system: Human papillomavirus type 1a E7 protein (residues 1-88); experiment: HPV1a E7 small-molecule binders, primary screen, biochemical, small-molecule microarray, residues 1-88, 635 nm (AID 1129); details: small-molecule microarray binding, fluorescence 635 nm; higher = more signal
[11] = target: Focal adhesion kinase 1 (Homo sapiens) (UniProt Q05397); experiment: PTK2 protein binding on printed compound slides – biochemical, small-molecule microarray, 635/667 nm fluorescence, BSA, DTT, primary screen (AID 1130); details: 635 nm fluorescence, higher = more signal;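 note: composite of spot emission at 667 nm and signal to noise over triplicate slides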
Sequence of Focal adhesion kinase 1 (Homo sapiens) (Q05397 whole entry, looked up): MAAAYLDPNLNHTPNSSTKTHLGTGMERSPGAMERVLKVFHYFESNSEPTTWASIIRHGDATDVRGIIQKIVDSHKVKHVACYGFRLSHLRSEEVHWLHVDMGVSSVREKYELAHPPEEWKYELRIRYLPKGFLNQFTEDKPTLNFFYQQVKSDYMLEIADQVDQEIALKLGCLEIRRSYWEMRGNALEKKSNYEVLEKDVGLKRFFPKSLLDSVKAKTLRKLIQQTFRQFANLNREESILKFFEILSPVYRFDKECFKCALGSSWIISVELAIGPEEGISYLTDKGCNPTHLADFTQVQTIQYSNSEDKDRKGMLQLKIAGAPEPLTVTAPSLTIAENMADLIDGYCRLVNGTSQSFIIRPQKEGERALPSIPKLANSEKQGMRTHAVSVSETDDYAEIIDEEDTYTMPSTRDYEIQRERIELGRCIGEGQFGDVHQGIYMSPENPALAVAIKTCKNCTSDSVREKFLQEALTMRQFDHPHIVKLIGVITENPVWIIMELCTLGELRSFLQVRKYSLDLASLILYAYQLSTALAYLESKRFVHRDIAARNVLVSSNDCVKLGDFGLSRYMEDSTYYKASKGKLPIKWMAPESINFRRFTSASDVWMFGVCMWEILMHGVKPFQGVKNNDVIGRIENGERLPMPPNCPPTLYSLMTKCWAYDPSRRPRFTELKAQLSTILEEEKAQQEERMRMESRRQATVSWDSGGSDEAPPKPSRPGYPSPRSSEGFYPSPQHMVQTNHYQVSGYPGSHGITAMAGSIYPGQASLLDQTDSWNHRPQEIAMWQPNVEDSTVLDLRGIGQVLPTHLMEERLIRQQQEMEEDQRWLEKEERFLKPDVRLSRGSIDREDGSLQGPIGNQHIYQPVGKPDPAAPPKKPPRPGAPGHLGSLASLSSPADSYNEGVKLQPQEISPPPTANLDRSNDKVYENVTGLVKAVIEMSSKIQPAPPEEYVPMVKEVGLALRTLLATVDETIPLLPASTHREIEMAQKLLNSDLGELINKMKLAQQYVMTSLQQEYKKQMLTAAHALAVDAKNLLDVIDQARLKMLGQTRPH

[12] = system: Fibrinogen (Alexa647-labelled); experiment: Alexa647-fibrinogen binding to printed small molecules – biochemical, small-molecule microarray, 635/667 nm fluorescence, artefact control for SMM control-protein annotation, profiling panel (AID 1131); details: fibrinogen-A647 binding fluorescence, higher = more signal;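 note: z-score merges 667 nm fluorescence with per-spot signal-to-noise over triplicate slides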
[13] = target: Follistatin (Homo sapiens) (UniProt P19883); experiment: FST protein binding to printed compounds – biochemical, small-molecule microarray, 635/667 nm fluorescence, primary screen (AID 1132); details: 635 nm fluorescence, higher = more signal
Sequence of Follistatin (Homo sapiens) (P19883 whole entry, looked up): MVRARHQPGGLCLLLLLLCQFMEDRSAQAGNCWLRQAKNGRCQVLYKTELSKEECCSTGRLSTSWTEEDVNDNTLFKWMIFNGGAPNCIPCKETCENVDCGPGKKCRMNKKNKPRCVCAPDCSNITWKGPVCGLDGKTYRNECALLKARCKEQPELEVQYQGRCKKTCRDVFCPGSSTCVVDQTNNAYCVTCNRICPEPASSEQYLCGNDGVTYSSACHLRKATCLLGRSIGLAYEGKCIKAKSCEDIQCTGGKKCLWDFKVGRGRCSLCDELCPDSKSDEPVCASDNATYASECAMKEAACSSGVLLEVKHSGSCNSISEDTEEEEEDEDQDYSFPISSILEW

[14] = target: Fibroblast growth factor 2 (Homo sapiens) (UniProt P09038); experiment: basic fibroblast growth factor binding to printed compounds – biochemical, small-molecule microarray, 635/667 nm fluorescence, primary screen (AID 1133); details: FGF2, fluorescence 635/667, higher = more signal
Sequence of Fibroblast growth factor 2 (Homo sapiens) (P09038 whole entry, looked up): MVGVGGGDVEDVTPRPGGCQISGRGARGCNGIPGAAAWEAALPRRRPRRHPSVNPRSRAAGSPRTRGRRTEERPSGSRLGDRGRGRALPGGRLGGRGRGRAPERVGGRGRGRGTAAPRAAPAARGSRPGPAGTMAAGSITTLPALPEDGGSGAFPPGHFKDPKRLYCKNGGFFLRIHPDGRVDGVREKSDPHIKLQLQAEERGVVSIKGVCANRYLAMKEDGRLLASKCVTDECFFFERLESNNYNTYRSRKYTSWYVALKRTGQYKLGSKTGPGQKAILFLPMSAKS

[15] = JC-1 mitochondrial potential readout, lung cancer cells – cell-based, A549, JC-1 fluorescence, basal, 24 h, 100 nL, profiling panel (AID 1138); details: higher = more signal;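 note: A549 lung adenocarcinoma cells under basal conditions with no added stimulus; test concentration not given here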
Lefty1 = Lefty1 protein binding to printed compounds – biochemical, small-molecule microarray, 635/667 nm fluorescence, primary screen (AID 1139); details: fluorescence 635/667, higher = more signal
[16] = system: wheat germ agglutinin (Triticum aestivum), Alexa647-labelled; experiment: Alexa647-WGA lectin binding to printed small molecules – biochemical, small-molecule microarray, 635/667 nm fluorescence, artefact control for SMM control-protein annotation, profiling panel (AID 1140); details: WGA-A647 binding, 635 nm fluorescence, higher = more signal;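 note: score merges 667 nm feature emission with signal to noise over triplicate slides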
[17] = target: Luciferin 4-monooxygenase (Photinus pyralis) (UniProt P08659); experiment: inhibition of purified Photinus pyralis luciferase – biochemical, luminescence, purified enzyme, 2006 set, primary screen (AID 1141); details: purified firefly luciferase, SteadyGlo luminescence, 30 min; higher = more signal, called active from +8 up or from −8 down;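 note: cell-free assay with purified firefly luciferase at 100 ng per well in PBS; test concentration not given here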
Sequence of Luciferin 4-monooxygenase (Photinus pyralis) (P08659 whole entry, looked up): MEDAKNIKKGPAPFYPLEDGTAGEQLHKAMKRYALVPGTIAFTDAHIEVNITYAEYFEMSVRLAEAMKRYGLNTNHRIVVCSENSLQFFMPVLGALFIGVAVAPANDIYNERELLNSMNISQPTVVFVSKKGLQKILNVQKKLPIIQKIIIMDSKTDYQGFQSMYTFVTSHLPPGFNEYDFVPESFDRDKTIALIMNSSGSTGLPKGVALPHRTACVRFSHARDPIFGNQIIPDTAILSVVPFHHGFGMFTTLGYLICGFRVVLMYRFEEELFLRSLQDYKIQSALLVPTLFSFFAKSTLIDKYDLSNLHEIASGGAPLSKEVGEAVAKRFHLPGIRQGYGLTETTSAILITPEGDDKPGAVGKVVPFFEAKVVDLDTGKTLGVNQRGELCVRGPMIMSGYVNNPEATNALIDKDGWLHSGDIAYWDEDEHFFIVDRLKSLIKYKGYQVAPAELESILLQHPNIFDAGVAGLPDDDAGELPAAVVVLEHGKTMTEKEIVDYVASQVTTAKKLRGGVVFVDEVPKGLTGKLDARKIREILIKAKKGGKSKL

Row | Structure (SMILES) | composite z-score (Albumin (Bos taurus)) | composite Z-score [1] | composite z-score [2] | composite z-score [3] | composite z-score [4] | composite z-score [5] | composite z-score [6] | composite z-score (Sam68 (KHDRBS1)) | composite z-score [7] | composite z-score [8] | composite z-score [9] | composite z-score [10] | composite z-score [11] | composite z-score [12] | composite z-score [13] | composite z-score [14] | z-score [15] | composite z-score (Lefty1) | composite z-score [16] | z-score [17]
1 | COC(=O)C[C@H]1O[C@]2(C(=O)N(C)c3ccccc32)[C@@H](C)[C@@H]1[Si](C)(C)c1ccc(C)cc1 | 0.683 | 0.397 (inactive) | -0.113 | -0.117 | 0.0614 | 0.311 | 0.218 | 1.16 | 0.0565 | 0.379 | 0.522 | 1.12 | 0.342 | 0.343 | 0.498 | 0.148 | 0.557 | 0.818 | 0.255 | -0.507 (inactive)
2 | COc1ccc(NN2C(C(O)c3ccccn3)C=CC3C(=O)N(C4CCCCC4)C(=O)C32)cc1 (stereo not given) | 0.907 | 0.0797 (inactive) | 0.263 | 0.0117 | 0.7 | 2.24 | 0.969 | 1.3 | -0.203 | 1.14 | 0.914 | 1.22 | 0.342 | 0.955 | 0.888 | 0.421 | 0.717 | -0.223 | 0.836 | -2.74 (inactive)
3 | COC(=O)c1c(CC[C@@H](CO)NC(=O)N[C@H](Cn2cc(-c3ccccc3C)nn2)C(C)C)oc(C(C)=O)c1C(=O)OC | 0.119 | -0.115 (inactive) | -0.0731 | -0.075 | 0.0708 | -0.363 | -0.108 | -1.08 | -0.767 | 0.43 | 0.0233 | -0.0523 | 0.14 | 0.335 | -0.505 | -0.37 | -0.704 | -0.0683 | 0.567 | 0.379 (inactive)
4 | [N-]=[N+]=Nc1ccccc1C[C@@]1(C(=O)O)N=C(c2ccc(OCCCO)cc2)O[C@@H]1c1ccccc1 | 0.952 | 0.77 (inactive) | 0.0208 | -0.0895 | 0.799 | 2.76 | 0.45 | 1.03 | -0.777 | 1.15 | 1.22 | 0.749 | 0.769 | 0.997 | 0.247 | -0.0664 | 0.528 | -0.634 | 1.09 | -0.972 (inactive)
5 | C=CCN1C(=O)[C@@]2(CCC(=O)OC(C)(C)C)N=C(c3ccc(OCCCO)cc3)O[C@H]2c2ccccc21 | 0.71 | 0.0873 (inactive) | 0.108 | 0.0484 | 0.654 | 1.33 | 0.0616 | 0.817 | 0.145 | 1.16 | 2.33 | 0.909 | 1.54 | 0.652 | 1.23 | 0.898 | -0.758 | 0.319 | 0.525 | -4.58 (inactive)
6 | CC1CC/C=C\[C@H]2OC34C=CCN(CCN5CCOCC5)C(=O)[C@H]3N(CCO)C(=O)[C@@H]4C2C(=O)O1 (stereo not given in full) | -0.0406 | 0.377 (inactive) | -0.22 | -0.104 | 0.802 | -0.265 | 0.973 | -2.29 | -1.02 | -0.889 | 2.67 | -0.959 | -0.583 | 0.187 | -0.361 | -0.0989 | -0.213 | -0.887 | -0.176 | 0.749 (inactive)
7 | [N-]=[N+]=Nc1ccccc1[C@H]1OC(c2ccc(OCCCO)cc2)=N[C@@]1(CCS(=O)(=O)c1ccccc1)C(=O)N1CCCCC1 | 0.949 | -0.311 (inactive) | 0.355 | -0.0439 | 0.647 | 2.65 | 0.0866 | 1.3 | -0.106 | 1.19 | 2.65 | 1.23 | 0.944 | 0.989 | 0.83 | -0.0535 | -1.11 | -0.0647 | 1.27 | -11.7 (active)
8 | C=CCOC(=O)[C@@H]1[C@H]2C(=O)O[C@H](c3ccccc3)[C@H](c3ccccc3)N2[C@H](c2ccc(OCCOC(=O)[C@H]3C[C@H]4C(=O)N[C@@H](CCCCNC(C)=O)C(=O)N4[C@H]3c3cccc(OCCO)c3)cc2)[C@@]12C(=O)Nc1ccc(I)cc12 | -1.29 | 0.783 (inactive) | -0.016 | -0.12 | 0.336 | 1.13 | 0.583 | 1.31 | 1.06 | 1.15 | 1.98 | 1.19 | 0.323 | 0.777 | 1.43 | 1.45 | -1.11 | 1.28 | -0.045 | -0.662 (inactive)
9 | CN1C(=O)[C@@]2(CCS(=O)(=O)c3ccccc3)N=C(c3ccc(OCCCO)cc3)O[C@H]2c2ccccc21 | 0.159 | 0.334 (inactive) | 0.058 | -0.146 | 0.688 | 2.74 | 0.428 | 1.28 | 0.0089 | 1.1 | 3.54 | 1.26 | 0.582 | 0.974 | 1.29 | 0.394 | 1.15 | 0.358 | 1.01 | -0.899 (inactive)
10 | C=C(CCCC)C(=O)CC[C@@H](OC(=O)c1cccnc1)c1ccccc1OCCO | -0.326 | 0.589 (inactive) | 0.1 | -0.0804 | 0.406 | -0.256 | 0.377 | 0.44 | 0.515 | -1.51 | -0.349 | -0.107 | -0.0523 | 0.48 | 0.865 | 1.34 | 1.24 | 1.56 | 0.058 | -0.511 (inactive)
11 | COc1ccc(NN2C(C(O)c3ccco3)C=CC3C(=O)N(C4CCCCC4)C(=O)C32)cc1 (stereo not given) | 0.749 | 0.0786 (inactive) | 0.353 | -0.115 | 0.377 | 1.44 | 0.564 | 1.32 | 0.0446 | 1 | 1.04 | 1.22 | 0.653 | 0.936 | 1.25 | 0.484 | 0.265 | 0.655 | 1.19 | -0.358 (inactive)

From PubChem BioAssay
